According to PubChem BioAssay (Tox21):
Unmarked numbers belong to inactive results. Records with an inconclusive call do not appear. Entries that show only a call come without a potency. Activity calls are given as the source filed them. Unless noted, calls follow the shape of the full dose curve.

What was measured:
[1] = Nuclear factor erythroid 2-related factor 2/antioxidant responsive element (Nrf2/ARE) small molecule agonists: qHTS cell viability counter screen in human keratinocytes (AID 1919968; active = well fitted curve in the direction sought with a large enough effect in the repeat runs; an effect the other way counts as inactive or inconclusive; also: nearly all actives have a fitted effect of over 55% in size)
Summary of the method: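 CellTiter-Fluor fluorescence, read 1 h after reagent, gave viability in the same wells as the ARE-luciferase assay. KeratinoSens cells (1,500/well) had 23 h compound exposure at 37 C/5% CO2 following 5 h plating.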

[2] = p53 small molecule agonists, cell-based qHTS assay with human liver microsomes (AID 1963577);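 also: p53 response element beta-lactamase reporter cells with liver microsomes plus NADPH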
Summary of the method: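 Metabolically competent format: test substances, human liver microsomes and NADPH (both 0.5 mg/mL final) incubated with p53RE-bla cells 16 h at 37 C. Beta-lactamase reporter signal then quantified by fluorescence.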

[3] = p53 small molecule agonists, cell-based qHTS assay with rat liver microsomes (AID 1963578)
Summary of the method: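 Each plate received p53RE-bla cells, then compound, then rat liver microsomes and NADPH (both 0.5 mg/mL final). Plates were held 16 h at 37 C, and beta-lactamase activity was detected with LiveBLAzer over 2 h.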

[4] = p53 small molecule agonists, cell-based qHTS assay with human liver microsomes: qHTS cell viability counter screen (AID 1963579); also: nearly all actives have a fitted effect of over 45% in size
Summary of the method: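 Tox21 library compounds, delivered from DMSO stocks, were tested on p53RE-bla cells together with 0.5 mg/mL human liver microsomes and 0.5 mg/mL NADPH (final) over 16 h at 37 C; CellTiter-Glo luminescence served as the cytotoxicity measure.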

[5] = p53 small molecule agonists, cell-based qHTS assay with rat liver microsomes: qHTS cell viability counter screen (AID 1963580); also: nearly all actives have a fitted effect of over 45% in size
Summary of the method: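 Cytotoxicity counter screen: intracellular ATP measured by CellTiter-Glo luminescence in the same wells as the beta-lactamase reporter read, on HCT-116 p53RE-bla cells exposed 16 h at 37 C to compounds with rat liver microsomes and NADPH, each 0.5 mg/mL final.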

[6] = p53 small molecule agonists, cell-based qHTS assay: qHTS cell viability counter screen (AID 1963581); also: nearly all actives have a fitted effect of over 45% in size
Summary of the method: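 Counter screen read by CellTiter-Glo luminescence (ATP content, 30 min at room temperature), run in the same wells as the beta-lactamase reporter read. HCT-116 p53RE-bla cells saw compounds for 16 h at 37 C.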

[7] = molecular target: 5-hydroxytryptamine receptor 2A (Homo sapiens) (UniProt P28223); experiment: 5-hydroxytryptamine receptor 2A (HTR2A) small molecule antagonists, cell-based qHTS assay (AID 1963586); also: nearly all actives have a fitted effect of over 45% in size
Summary of the method: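 CHO cells stably expressing human HTR2A were plated for 18 h at 37 C, then loaded with calcium dye for 1 h. Compounds were preincubated 5 min at room temperature before DOI (4 nM solution) was added. Kinetic fluorescence was read for 3 min.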

[8] = molecular target: 5-hydroxytryptamine receptor 2A (Homo sapiens) (UniProt P28223); experiment: 5-hydroxytryptamine receptor 2A (HTR2A) small molecule agonists, cell-based qHTS assay (AID 1963587); also: nearly all actives have a fitted effect of over 30% in size
Summary of the method: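 CHO cells stably expressing human HTR2A, plated 18 h, loaded with calcium dye 1 h at 37 C. Agonist mode: compounds added and intracellular calcium fluorescence recorded kinetically for 2 min at 1 sec intervals.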

[9] = molecular target: Muscarinic acetylcholine receptor M1 (Homo sapiens) (UniProt P11229); experiment: Cholinergic receptor muscarinic 1 (CHRM1) small molecule antagonists, cell-based qHTS assay (AID 1963588); also: nearly all actives have a fitted effect of over 40% in size
Summary of the method: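 Compounds were tested at 15 concentrations in three independent runs. Dye-loaded CHRM1-CHO cells were exposed 5 min at room temperature before stimulation by acetylcholine added at 50nM. Intracellular calcium was read kinetically on FDSS for 3 min.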

[10] = molecular target: Muscarinic acetylcholine receptor M1 (Homo sapiens) (UniProt P11229); experiment: Cholinergic receptor muscarinic 1 (CHRM1) small molecule agonists, cell-based qHTS assay (AID 1963589); also: nearly all actives have a fitted effect of over 35% in size
Summary of the method: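 Agonist-mode calcium-flux screen: compounds at 15 concentrations, three independent runs, were pin-transferred onto dye-loaded human CHRM1-CHO cells. Fluorescence was then recorded kinetically every second over minutes.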

[11] = cAMP Responsive Elements (CRE) small molecule agonists, cell-based qHTS assay (AID 1963590)
Summary of the method: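 Agonist mode: compound added to CRE-bla HEK 293T cells (2,000/well, 18 h after plating) for 3 h at 37 C/5% CO2. Reporter activity detected via FRET beta-lactamase substrate, 2 h room-temperature loading.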

[12] = cAMP Responsive Elements (CRE) small molecule antagonists, cell-based qHTS assay (AID 1963591; active = well fitted inhibition curve with a large enough effect in the signal ratio in the repeat runs, not every such curve was filed as active; the % refers to the signal ratio)
Summary of the method: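 Antagonist mode: compounds are added alongside the adenylyl cyclase activator NKH477 (0.25 uM final) to CRE-bla HEK293T cells for 3 h. LiveBLAzer FRET substrate, 2 h at room temperature, reports bla expression.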

[13] = molecular target: Beta-2 adrenergic receptor (Homo sapiens) (UniProt P07550); experiment: Adrenergic beta2 receptor (ADRB2) small molecule antagonists, cell-based qHTS assay (AID 1963592); also: series mostly up to about 92 µM; nearly all actives have a fitted effect of over 50% in size
Summary of the method: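 Assay format: CHO-ADRB2 cells, 18-20hr seeding at 37C/5% CO2, then compound plus 1nM isoproterenol agonist mix for 0.5hr RT. Homogeneous time-resolved fluorescence cAMP detection after 1hr, expressed as 665/615 nm ratio.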

[14] = molecular target: Beta-2 adrenergic receptor (Homo sapiens) (UniProt P07550); experiment: Adrenergic beta2 receptor (ADRB2) small molecule agonists, cell-based qHTS assay (AID 1963593);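 also: CHO cells stably overexpressing human ADRB2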
Summary of the method: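 CHO cells stably over-expressing ADRB2 were plated overnight at 37C, then dosed with compounds plus a stimulation mix containing 100uM IBMX and 25uM Ro-20-1724 for 0.5hr at room temperature. cAMP was measured by HTRF competition, 1hr.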

[15] = molecular target: D(2) dopamine receptor (Homo sapiens) (UniProt P14416); experiment: Dopamine D2 receptor (DRD2) small molecule agonists, cell-based qHTS assay (AID 1963594); also: nearly all actives have a fitted effect of over 35% in size
Summary of the method: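 HEK293 cells stably expressing human DRD2, pre-treated with PDE inhibitor Ro20-1724 (0.1 mM final) and compound 10 min at room temperature, then stimulated with NKH477 (200nM […]) for 30 min. cAMP read by HTRF (665/620 nm).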

[16] = molecular target: D(2) dopamine receptor (Homo sapiens) (UniProt P14416); experiment: Dopamine D2 receptor (DRD2) small molecule antagonists, cell-based qHTS assay (AID 1963595; active = well fitted inhibition curve with a large enough effect in the signal ratio in the repeat runs, with a control signal flat; the % refers to the signal ratio; also: potency is read from the fitted curve at half-maximal effect)
Summary of the method: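 Antagonism was scored as restored cAMP in HEK293-DRD2 cells. These cells were stimulated with 200 nM NKH477 and 12 nM quinpirole for 30 min at room temperature, in the presence of 0.1 mM Ro20-1724.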

[17] = molecular target: Gonadotropin-releasing hormone receptor (Homo sapiens) (UniProt P30968); experiment: Human gonadotropin-releasing hormone receptor (GnRHR) small molecule agonists, calcium flux assay in GnRHR-HEK293 cells (AID 1920063); also: nearly all actives have a fitted effect of over 35% in size
Summary of the method: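 Agonist mode: compounds at 15 concentrations, in triplicate, went onto calcium dye-loaded GnRHR-HEK293 cells. Intracellular calcium was then followed as 480/540 nm fluorescence at 1 s intervals over 3 min.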

[18] = molecular target: KiSS-1 receptor (Homo sapiens) (UniProt Q969F8); experiment: Human kisspeptin (KISS1R) small molecule agonists, calcium flux assay in KISS1R-HEK293 cells (AID 1920064; active = well fitted curve in the direction sought with a large enough effect in the repeat runs; an effect the other way counts as inactive or inconclusive)
Summary of the method: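 Agonist mode: intracellular calcium rise tracked at 1 s intervals over 3 min (480/540 nm) immediately after compound addition to dye-loaded KISS1R-HEK293 stable cells. Each compound tested at 15 concentrations in triplicate.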

[19] = G protein-coupled receptor (GPCR) small molecule agonists, calcium flux assay: HEK293 wild type cell line counter screen (AID 1920065)
Summary of the method: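 Calcium flux counter screen: compound added in agonist mode at 15 concentrations in triplicate to dye-loaded parental HEK293 cells. Fluorescence (480/540) read kinetically for 3 min; ATP served as positive control.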

[20] = p53 small molecule agonists, cell-based qHTS assay (AID 1963582; active = well fitted activation curve with a large enough effect in the signal ratio in the repeat runs, not every such curve was filed as active; the % refers to the signal ratio)
Summary of the method: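 Read-out is beta-lactamase FRET fluorescence after 2 h at room temperature with LiveBLAzer B/G substrate. p53 response element-bla cells were treated 16 h at 37 C with compounds in DMSO, added 5 h after seeding.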

5-hydroxytryptamine receptor 2A (Homo sapiens), sequence (P28223 whole entry, looked up): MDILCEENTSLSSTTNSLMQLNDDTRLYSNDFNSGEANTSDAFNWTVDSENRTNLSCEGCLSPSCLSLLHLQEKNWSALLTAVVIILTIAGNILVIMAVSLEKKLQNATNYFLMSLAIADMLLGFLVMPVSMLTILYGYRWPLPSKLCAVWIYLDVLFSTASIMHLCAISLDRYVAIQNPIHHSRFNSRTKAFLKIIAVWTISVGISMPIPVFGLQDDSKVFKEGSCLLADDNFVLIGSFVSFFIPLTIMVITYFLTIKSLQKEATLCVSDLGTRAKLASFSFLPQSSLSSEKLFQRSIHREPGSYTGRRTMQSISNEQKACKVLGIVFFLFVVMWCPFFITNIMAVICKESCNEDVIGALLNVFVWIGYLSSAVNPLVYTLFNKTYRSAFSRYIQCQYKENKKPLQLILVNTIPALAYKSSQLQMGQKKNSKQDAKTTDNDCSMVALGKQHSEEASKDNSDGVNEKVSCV
KiSS-1 receptor (Homo sapiens), sequence (Q969F8 whole entry, looked up): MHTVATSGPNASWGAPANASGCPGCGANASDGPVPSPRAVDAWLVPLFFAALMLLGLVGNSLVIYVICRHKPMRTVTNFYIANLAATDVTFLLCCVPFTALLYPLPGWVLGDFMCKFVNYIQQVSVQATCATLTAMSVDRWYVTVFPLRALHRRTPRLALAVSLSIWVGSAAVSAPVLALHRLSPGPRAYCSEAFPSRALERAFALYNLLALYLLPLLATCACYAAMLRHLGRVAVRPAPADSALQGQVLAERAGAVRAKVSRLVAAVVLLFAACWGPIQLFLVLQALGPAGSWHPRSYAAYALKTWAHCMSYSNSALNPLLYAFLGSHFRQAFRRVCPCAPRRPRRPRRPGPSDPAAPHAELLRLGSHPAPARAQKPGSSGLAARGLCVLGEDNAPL
D(2) dopamine receptor (Homo sapiens), sequence (P14416 whole entry, looked up): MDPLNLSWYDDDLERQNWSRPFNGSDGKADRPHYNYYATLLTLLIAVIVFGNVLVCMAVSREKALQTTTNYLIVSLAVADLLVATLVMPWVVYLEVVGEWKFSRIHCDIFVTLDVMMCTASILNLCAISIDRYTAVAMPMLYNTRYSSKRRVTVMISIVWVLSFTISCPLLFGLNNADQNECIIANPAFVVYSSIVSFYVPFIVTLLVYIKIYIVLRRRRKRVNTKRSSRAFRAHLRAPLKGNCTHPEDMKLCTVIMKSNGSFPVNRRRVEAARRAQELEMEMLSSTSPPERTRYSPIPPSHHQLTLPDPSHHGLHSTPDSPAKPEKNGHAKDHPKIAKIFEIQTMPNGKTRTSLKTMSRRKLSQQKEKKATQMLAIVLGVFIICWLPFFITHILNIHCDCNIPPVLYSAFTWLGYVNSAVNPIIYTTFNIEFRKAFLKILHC
Gonadotropin-releasing hormone receptor (Homo sapiens), sequence (P30968 whole entry, looked up): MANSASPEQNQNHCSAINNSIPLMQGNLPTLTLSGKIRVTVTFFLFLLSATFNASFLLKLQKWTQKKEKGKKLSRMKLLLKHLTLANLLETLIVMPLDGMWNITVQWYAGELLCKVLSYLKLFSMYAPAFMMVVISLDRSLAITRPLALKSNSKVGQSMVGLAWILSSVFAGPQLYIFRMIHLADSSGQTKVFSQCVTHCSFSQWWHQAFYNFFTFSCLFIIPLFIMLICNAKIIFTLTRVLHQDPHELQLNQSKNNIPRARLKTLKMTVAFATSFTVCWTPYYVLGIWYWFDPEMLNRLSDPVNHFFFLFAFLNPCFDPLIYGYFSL
Beta-2 adrenergic receptor (Homo sapiens), sequence (P07550 whole entry, looked up): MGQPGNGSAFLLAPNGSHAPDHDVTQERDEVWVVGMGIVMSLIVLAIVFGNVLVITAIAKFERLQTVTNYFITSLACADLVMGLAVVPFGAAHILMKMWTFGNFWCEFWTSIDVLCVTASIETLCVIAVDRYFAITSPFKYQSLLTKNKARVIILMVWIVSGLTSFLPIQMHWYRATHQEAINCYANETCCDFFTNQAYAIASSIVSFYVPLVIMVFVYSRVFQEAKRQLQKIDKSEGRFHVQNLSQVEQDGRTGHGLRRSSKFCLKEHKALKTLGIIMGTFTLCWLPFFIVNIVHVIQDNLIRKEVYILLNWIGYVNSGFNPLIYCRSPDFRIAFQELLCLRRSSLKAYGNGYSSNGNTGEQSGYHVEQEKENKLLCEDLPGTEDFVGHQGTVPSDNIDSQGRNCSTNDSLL
Muscarinic acetylcholine receptor M1 (Homo sapiens), sequence (P11229 whole entry, looked up): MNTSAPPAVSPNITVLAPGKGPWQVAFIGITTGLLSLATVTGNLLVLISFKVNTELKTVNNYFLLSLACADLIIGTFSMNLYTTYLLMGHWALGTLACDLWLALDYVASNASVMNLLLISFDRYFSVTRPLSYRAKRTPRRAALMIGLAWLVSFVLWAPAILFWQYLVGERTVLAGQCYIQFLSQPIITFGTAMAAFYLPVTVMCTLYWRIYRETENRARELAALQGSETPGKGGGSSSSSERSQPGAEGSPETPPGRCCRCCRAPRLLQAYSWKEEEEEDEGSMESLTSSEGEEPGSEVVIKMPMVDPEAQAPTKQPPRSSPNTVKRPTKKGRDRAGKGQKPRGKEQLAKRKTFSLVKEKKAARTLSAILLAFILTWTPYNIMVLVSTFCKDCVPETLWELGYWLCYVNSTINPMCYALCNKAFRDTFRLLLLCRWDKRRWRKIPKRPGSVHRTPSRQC

| SMILES | Potency [1] | Potency [2] | Potency [3] | Potency [4] | Potency [5] | Potency [6] | Potency [7] | Potency [8] | Potency [9] | Potency [10] | Potency [11] | Potency [12] | Potency [13] | Potency [14] | Potency [15] | Potency [16] | Potency [17] | outcome [18] | outcome [19] | Potency [20] |
| --- | --- | --- | --- | --- | --- | --- | --- | --- | --- | --- | --- | --- | --- | --- | --- | --- | --- | --- | --- | --- |
| CCCCCCCCCCCCCC(=O)OCC | inactive | inactive | inactive | inactive | inactive | inactive | inactive | inactive | inactive | inactive | inactive | inactive | inactive | inactive | inactive | inactive |  |  |  |  |
| CC(C)(C)c1cc(CCC(=O)OCCSCCOC(=O)CCc2cc(C(C)(C)C)c(O)c(C(C)(C)C)c2)cc(C(C)(C)C)c1O | inactive | inactive | inactive | inactive | inactive | inactive | inactive | inactive | inactive |  | inactive |  | inactive |  | inactive | inactive | inactive | inactive | inactive | inactive |
| CCc1cccc(C)c1N(C(=O)CS(=O)(=O)O)C(C)COC (centres undefined) | inactive | inactive | inactive | inactive | inactive | inactive | inactive | inactive | inactive | inactive | inactive | inactive | inactive |  | inactive | inactive | inactive | inactive | inactive | inactive |
| C[Si](C)(CCCN)O[Si](C)(C)CCCN | inactive | inactive | inactive | inactive | inactive | inactive | inactive | inactive |  | inactive | inactive | inactive |  | inactive | inactive | inactive |  |  |  |  |
| C=CC(C)(CCC=C(C)C)OC(=O)C(C)C (centres undefined) | inactive | inactive | inactive | inactive | inactive | inactive | inactive | inactive | inactive |  | inactive |  | inactive |  | inactive |  | inactive | inactive | inactive | inactive |
| CCCC(C(=O)OCCN(CC)CC)(c1ccccc1)c1ccccc1 | inactive | inactive | inactive | inactive | inactive | inactive |  | inactive | inactive |  |  |  |  |  | inactive | 26.6 µM (active) | inactive | inactive | inactive | inactive |
| Cc1cc(NC(=O)C2=C(O)c3ccccc3S(=O)(=O)N2C)no1 | inactive | inactive | inactive | inactive | inactive | inactive |  | inactive |  | inactive | inactive | inactive | inactive | inactive | inactive | inactive | inactive | inactive | inactive | inactive |
